Source: the supplement of paper PMC9694430

Experiments:
Assay in all cases: thermal shift delta Tm vs DMSO control; higher = stronger stabilization (binding)
Conditions in all cases: 12.5 µM; protein concentration 2 µM
LOC_OS04G57630-cb004 = test system: LOC_OS04G57630-cb004
Outline: (§1)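 Rice kinase domain constructs were expressed in E. coli, purified, and tested by differential scanning fluorimetry with compound added in DMSO. Each well of a 96-well plate held 19.5 μl of 2 μM kinase in 100 mM potassium phosphate pH 7.5, 150 mM NaCl, 10% glycerol and 5 × SYPRO Orange, and fluorescence was read from 25°C to 95°C at 0.05°C/s. The melting temperature shift is the mean of triplicates, taken against protein with DMSO alone after Boltzmann fitting.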

LOC_OS05G07850-cb002 = test system: LOC_OS05G07850-cb002
Outline: as §1

LOC_OS05G16824-cb004 = test system: LOC_OS05G16824-cb004
Outline: as §1

LOC_OS05G28520-cb001 = test system: LOC_OS05G28520-cb001
Outline: as §1

LOC_OS05G30820-cb001 = test system: LOC_OS05G30820-cb001
Outline: as §1

LOC_OS05G43570-cb004 = test system: LOC_OS05G43570-cb004
Outline: as §1

LOC_OS06G16330-cb003 = test system: LOC_OS06G16330-cb003
Outline: as §1

LOC_OS06G22820-cb001 = test system: T1, LOC_OS06G22820-cb001
T1 sequence (whole entry): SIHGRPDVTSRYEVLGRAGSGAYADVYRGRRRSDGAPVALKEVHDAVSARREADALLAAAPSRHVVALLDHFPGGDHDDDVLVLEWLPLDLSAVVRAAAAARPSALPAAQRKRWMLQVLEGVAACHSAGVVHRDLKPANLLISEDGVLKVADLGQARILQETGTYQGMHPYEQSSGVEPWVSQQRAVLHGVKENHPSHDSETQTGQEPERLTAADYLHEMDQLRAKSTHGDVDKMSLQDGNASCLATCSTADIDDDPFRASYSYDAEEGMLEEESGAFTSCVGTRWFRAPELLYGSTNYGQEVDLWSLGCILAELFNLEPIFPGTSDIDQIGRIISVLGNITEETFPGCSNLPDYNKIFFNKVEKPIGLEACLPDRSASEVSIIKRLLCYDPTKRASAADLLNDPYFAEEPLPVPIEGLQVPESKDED
Outline: as §1

LOC_OS07G06570-cb004 = test system: LOC_OS07G06570-cb004
Outline: as §1

LOC_OS07G07230-cb001 = test system: LOC_OS07G07230-cb001
Outline: as §1

Chain of LOC_OS06G16330-cb003 (as listed by the source): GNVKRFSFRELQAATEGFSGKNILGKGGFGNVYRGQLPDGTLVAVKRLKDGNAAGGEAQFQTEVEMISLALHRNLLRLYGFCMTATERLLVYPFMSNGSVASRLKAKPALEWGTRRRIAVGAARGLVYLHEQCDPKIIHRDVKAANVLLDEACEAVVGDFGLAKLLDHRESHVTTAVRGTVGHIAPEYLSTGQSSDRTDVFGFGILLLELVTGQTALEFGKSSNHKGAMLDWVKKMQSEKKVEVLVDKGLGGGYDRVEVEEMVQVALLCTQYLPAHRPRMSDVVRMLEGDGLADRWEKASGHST

| SMILES | thermal shift delta Tm (LOC_OS04G57630-cb004) [°C] | thermal shift delta Tm (LOC_OS05G07850-cb002) [°C] | thermal shift delta Tm (LOC_OS05G16824-cb004) [°C] | thermal shift delta Tm (LOC_OS05G28520-cb001) [°C] | thermal shift delta Tm (LOC_OS05G30820-cb001) [°C] | thermal shift delta Tm (LOC_OS05G43570-cb004) [°C] | thermal shift delta Tm (LOC_OS06G16330-cb003) [°C] | thermal shift delta Tm (LOC_OS06G22820-cb001) [°C] | thermal shift delta Tm (LOC_OS07G06570-cb004) [°C] | thermal shift delta Tm (LOC_OS07G07230-cb001) [°C] |
| --- | --- | --- | --- | --- | --- | --- | --- | --- | --- | --- |
| N#Cc1c(O)c2c(-c3ccc(-c4ccccc4O)cc3)csc2[nH]c1=O | 0.93 | 0.59 | -0.44 | 1.06 | 0.78 | 1.18 | 1.03 | 0.91 | 1.2 | 0.19 |
| CCNC(=O)Nc1ccc(-c2nc3c(c(N4CCOC[C@@H]4C)n2)CCN(C2COC2)C3)cc1 | 0.05 | 0.56 | -1.52 | 0 | 0.54 | 0.3 | 0.18 | 0.27 | 1.06 | 0.66 |
| C#Cc1cccc(Nc2ncnc3cc4c(cc23)OCCOCCOCCO4)c1 [Icotinib] | 1.01 | 8.46 | -0.7 | 0.87 | 0.31 | 0.43 | 3.06 | 0.81 | 1 | 0.07 |
| O=C(c1ccc(F)c(F)c1Nc1ccc(I)cc1F)N1CC(O)([C@@H]2CCCCN2)C1 [Cobimetinib (GDC-0973, RG7420)] | 0.22 | 0.2 | -1.19 | 0.07 | 0.47 | 0.39 | -0.17 | 0.43 | 1.59 | 0.43 |
| CCOc1ccn(-c2ccc(F)cc2)c(=O)c1C(=O)Nc1ccc(Oc2ccnc(N)c2Cl)c(F)c1 | 0.68 | 11.6 | 1.29 | 0.56 | 0.42 | 1.2 | 4.26 | 0.43 | 0.64 | 0.01 |
| COc1ccc(-c2ccc3c(N4CCOCC4)nc(N4C[C@@H](C)O[C@@H](C)C4)nc3n2)cc1CO | -0.55 | -0.78 | -3.16 | 0 | 0.48 | 0.2 | -0.25 | 0.14 | 0.51 | 0.35 |
| O=C(O)c1ccc(Nc2ncc3c(n2)-c2ccc(Cl)cc2C(c2c(F)cccc2F)=NC3)cc1 | -0.29 | 4.66 | -1.88 | 0.62 | 0.22 | 0.24 | -0.12 | 0.97 | 0.4 | 0.33 |
| O=C(c1ccc(/C=C/c2n[nH]c3ccccc23)cc1)N1CCNCC1 | 3.95 | 9.5 | 10.5 | 2.59 | 1.8 | 0.66 | 7.34 | 0.53 | 1.15 | 0.03 |
| COCC(=O)NC/C=C/c1ccc2ncnc(Nc3ccc(Oc4ccc(C)nc4)c(C)c3)c2c1 | 0.08 | 3.11 | -4.84 | -0.02 | 0.4 | 0.04 | 0.23 | 0.59 | 0.41 | 0.08 |
| CN(C)C/C=C/C(=O)Nc1cc2c(Nc3ccc(F)c(Cl)c3)ncnc2cc1O[C@H]1CCOC1 [Afatinib (BIBW2992) Dimaleate] | 1.02 | 7.65 | -0.29 | 0.44 | 0.24 | 0.46 | 2.05 | 0.61 | 1.27 | 0.08 |
| CNC(=O)c1ccccc1Nc1nc(Nc2ccc(N3CCOCC3)cc2OC)ncc1Cl | 1.29 | 11.8 | 5.34 | 0.37 | 0.69 | 0.1 | 4.89 | 0.54 | 1.58 | 0.57 |
| CN1c2ccccc2C(=O)Nc2cnc(Nc3ccc(N4CCC(O)CC4)cc3)nc21 | 2.68 | 11.7 | 3.76 | 0.16 | 1.15 | 0.33 | 8.37 | 0.43 | 0.89 | 1.4 |
| C[C@H]1[C@H](C)CC[C@]2(C(=O)O)CC[C@]3(C)C(=CC[C@@H]4[C@@]5(C)C[C@@H](O)[C@H](O)[C@@](C)(CO)[C@@H]5CC[C@]43C)[C@H]12 [Asiatic Acid] | 0.45 | 0.11 | -3.69 | 0.47 | 0.73 | 1.08 | -0.23 | 0.71 | 0.82 | 0.24 |
| COc1ccc(-c2ccc3c(N4CCOC[C@@H]4C)nc(N4CCOC[C@@H]4C)nc3n2)cc1CO | -0.09 | 0.42 | -7.62 | 0.13 | 0.67 | 0.21 | 0.03 | 0.43 | 0.38 | 0.11 |
| Cn1cc(-c2ccc3ncc(Cc4ccc5ncccc5c4)n3n2)cn1 | 1.12 | 5.01 | -1.27 | 0.45 | 0.48 | 0.16 | 2.64 | 0.5 | 0.78 | 0.13 |
| Nc1nc(N)c(N=O)c(OCC2CCCCC2)n1 | 0.27 | 8.06 | 1.8 | 0.61 | 0.8 | 0.23 | 2.17 | 0.95 | 1.43 | -0.02 |
| CCCCCCCCCCCCc1ccc(S(=O)(=O)Nc2nncs2)cc1 | -0.02 | 0.11 | -2.07 | 0.11 | 0.45 | 0.64 | 0.11 | 0.75 | 1.23 | 0.24 |
| CS(=O)(=O)N1CCN(Cc2cc3nc(-c4cccc5[nH]ncc45)nc(N4CCOCC4)c3s2)CC1 [Pictilisib (GDC-0941)] | -0.38 | 5.5 | 0.86 | 0.48 | 0.36 | 0.46 | 0.57 | 0.43 | 0.46 | 0.23 |
| NC1(Cc2ccc(Cl)cc2)CCN(c2ncnc3[nH]ccc23)CC1 | 0.12 | 2.2 | 0.61 | 0.49 | 0.66 | 0.72 | 0.73 | 0.61 | 0.47 | -0.27 |
| CC1Oc2cc(cnc2N)-c2c(nn(C)c2C#N)CN(C)C(=O)c2ccc(F)cc21 (stereo not given) | 0.38 | 2.16 | -1.64 | 0.23 | 0.66 | 0.83 | 10.9 | 0.16 | 0.86 | 0.75 |
| Clc1ccc(C2(c3ccc(-c4cn[nH]c4)cc3)CCNCC2)cc1 | 0.35 | 1.23 | -0.22 | 0.22 | 0.51 | 1.87 | 0.19 | 0.61 | 1.01 | 0.03 |
| CN1CCN(CCOc2cc(OC3CCOCC3)c3c(Nc4c(Cl)ccc5c4OCO5)ncnc3c2)CC1 [Saracatinib (AZD0530)] | 0.78 | 7.68 | 3.59 | 0.24 | 0.41 | 0.7 | 7.52 | 0.89 | 1.29 | 0.13 |
